# Laboratory results published in PubChem BioAssay.
# Calls of active or inactive are those of the source.
# Tests used:
# Albumin (Bos taurus) = Albumin (Bos taurus) (UniProt P02769); test: bovine serum albumin binders on microarray, profiling panel, artefact control for SMM control protein annotation, biochemical, small-molecule microarray, Alexa647 label, 635/667 nm fluorescence (AID 1118); details: BSA-A647 binding, fluorescence 635 nm, higher = more signal;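 also: score merges 667 nm emission intensity and signal-to-noise per printed compound spot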
# [1] = small-molecule microarray binders of probe aXIP, primary screen, biochemical, NeuroSMM set, 635/667 nm fluorescence (AID 1119); details: higher = more signal, called active from +8 up or from −8 down;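 also: probe is the protein aXip251-270 applied at 1 µg/mL to compound-printed slides; binding of probe to printed compounds measured as 667 nm fluorescence plus signal to noise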
# [2] = small-molecule binders of probe aNOTCH3, primary screen, biochemical, small-molecule microarray, 635/667 nm fluorescence (AID 1120); details: higher = more signal;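 also: probe is a biotin-tagged antibody raised against NOTCH3 rather than NOTCH3 protein; score merges spot fluorescence near 667 nm with spot signal to noise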
# [3] = small-molecule binders of probe aNOTCH2, primary screen, biochemical, small-molecule microarray, 635/667 nm fluorescence (AID 1121); details: higher = more signal;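 also: score merges feature fluorescence read at 667 nm with its signal to noise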
# [4] = target: Carbonic anhydrase 2 (Homo sapiens) (UniProt P00918); test: CAII small-molecule binders, profiling panel, biochemical, small-molecule microarray, Alexa647-labelled CAII (AID 1122); details: CAII-A647 binding fluorescence, higher = more signal
# [5] = COS7 lysate on small-molecule microarray, probe aHis, 635 nm (AID 1123); details: COS7 cell lysate, fluorescence, higher = more signal;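 also: z-score combines 667nm fluorescence intensity with signal-to-noise per printed compound spot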
# [6] = compound binding in COS7 lysate, probe aLAP1, primary screen, cell lysate, small-molecule microarray (AID 1124); details: probe aLAP1, fluorescence, higher = more signal;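 also: lysate comes from COS7 cells expressing LAP1 and is applied at 0.3 µg/mL; score merges spot fluorescence near 667 nm with signal-to-noise over triplicate slides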
# Sam68 (KHDRBS1) = test: Sam68 small-molecule binders, primary screen, biochemical, small-molecule microarray, 635 nm fluorescence (AID 1125); details: small-molecule microarray binding, higher = more signal;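 also: score merges 667 nm channel intensity with signal to noise over triplicate slides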
# [7] = test system: Chordin-like protein 2 (CHRDL2); test: CHRDL2 small-molecule binders, primary screen, biochemical, small-molecule microarray, 635 nm fluorescence (AID 1126); details: small-molecule microarray binding, fluorescence 635 nm; higher = more signal;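 also: printed compound slides probed with Chrdl2 protein at 4 µg/mL for 1 h at 4 C; score merges 667 nm emission intensity with signal to noise over three replicate slides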
# [8] = target: Concanavalin-A (Canavalia ensiformis) (UniProt P02866); test: ConA small-molecule binders, primary screen, artefact control for SMM control protein annotation, biochemical, small-molecule microarray, Alexa647 label, 635 nm (AID 1127); details: ConA-A647 binding fluorescence, higher = more signal;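 also: z combines 667 nm emission intensity with signal-to-noise across three replicate slides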
# [9] = anti-His antibody binders, primary screen, artefact control for SMM control protein annotation, biochemical, small-molecule microarray, 635 nm fluorescence (AID 1128); details: anti-His Alexa647 antibody binding, higher = more signal;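 also: score merges feature fluorescence with signal-to-noise for each printed compound spot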
# [10] = test system: Human papillomavirus type 1a E7 protein (residues 1-88); test: HPV1a E7 small-molecule binders, primary screen, biochemical, small-molecule microarray, residues 1-88, 635 nm (AID 1129); details: small-molecule microarray binding, fluorescence 635 nm; higher = more signal
# [11] = target: Focal adhesion kinase 1 (Homo sapiens) (UniProt Q05397); test: small-molecule microarray binders of FAK, primary screen, biochemical, 635/667 nm fluorescence, BSA, DTT (AID 1130); details: PTK2 binding, 635 nm fluorescence, higher = more signal;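 also: composite of spot emission at 667 nm and signal to noise over triplicate slides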
# [12] = test system: Fibrinogen (Alexa647-labelled); test: fibrinogen binders on compound microarrays, profiling panel, artefact control for SMM control-protein annotation, biochemical, small-molecule microarray, 635/667 nm fluorescence (AID 1131); details: fibrinogen-A647 binding fluorescence, higher = more signal;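 also: z-score merges 667 nm fluorescence with per-spot signal-to-noise over triplicate slides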
# [13] = target: Follistatin (Homo sapiens) (UniProt P19883); test: follistatin binders on small-molecule microarrays, primary screen, biochemical, small-molecule microarray, 635/667 nm fluorescence (AID 1132); details: FST binding, 635 nm fluorescence, higher = more signal
# [14] = target: Fibroblast growth factor 2 (Homo sapiens) (UniProt P09038); test: FGF2 binders on small-molecule microarrays, primary screen, biochemical, small-molecule microarray, 635/667 nm fluorescence (AID 1133); details: small-molecule microarray binding, FGF2, fluorescence 635/667; higher = more signal
# [15] = mitochondrial membrane potential change in A549 cells, profiling panel, cell-based, JC-1 fluorescence, basal, 24 h, 100 nL (AID 1138); details: higher = more signal;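 also: A549 lung adenocarcinoma cells under basal conditions with no added stimulus; test concentration not given here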
# Lefty1 = Lefty1 binders on small-molecule microarrays, primary screen, biochemical, small-molecule microarray, 635/667 nm fluorescence (AID 1139); details: small-molecule microarray binding, fluorescence 635/667; higher = more signal
# [16] = test system: wheat germ agglutinin (Triticum aestivum), Alexa647-labelled; test: wheat germ agglutinin binders on compound microarrays, profiling panel, artefact control for SMM control-protein annotation, biochemical, small-molecule microarray, 635/667 nm fluorescence (AID 1140); details: WGA-A647 binding, 635 nm fluorescence, higher = more signal;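 also: score merges 667 nm feature emission with signal to noise over triplicate slides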
# [17] = target: Luciferin 4-monooxygenase (Photinus pyralis) (UniProt P08659); test: firefly luciferase enzyme inhibitors, primary screen, biochemical, luminescence, purified enzyme, 2006 set (AID 1141); details: SteadyGlo luminescence, 30 min, higher = more signal, called active from +8 up or from −8 down;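 also: cell-free assay with purified firefly luciferase at 100 ng per well in PBS; test concentration not given here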
# Sequence of Luciferin 4-monooxygenase (Photinus pyralis) (P08659 whole entry, looked up): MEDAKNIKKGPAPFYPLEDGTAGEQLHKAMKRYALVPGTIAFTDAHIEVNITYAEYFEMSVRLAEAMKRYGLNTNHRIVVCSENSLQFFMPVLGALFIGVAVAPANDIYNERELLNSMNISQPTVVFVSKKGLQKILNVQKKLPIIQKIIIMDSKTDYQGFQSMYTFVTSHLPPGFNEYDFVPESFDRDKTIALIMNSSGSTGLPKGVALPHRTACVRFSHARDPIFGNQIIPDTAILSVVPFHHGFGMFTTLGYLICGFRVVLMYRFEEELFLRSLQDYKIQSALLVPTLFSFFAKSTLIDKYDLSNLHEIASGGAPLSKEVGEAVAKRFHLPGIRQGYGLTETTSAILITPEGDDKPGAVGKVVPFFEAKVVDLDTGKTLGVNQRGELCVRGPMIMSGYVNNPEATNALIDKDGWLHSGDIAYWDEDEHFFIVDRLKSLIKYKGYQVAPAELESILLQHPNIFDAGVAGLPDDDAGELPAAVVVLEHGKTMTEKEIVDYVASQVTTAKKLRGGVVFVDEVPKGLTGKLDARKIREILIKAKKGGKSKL
# Sequence of Follistatin (Homo sapiens) (P19883 whole entry, looked up): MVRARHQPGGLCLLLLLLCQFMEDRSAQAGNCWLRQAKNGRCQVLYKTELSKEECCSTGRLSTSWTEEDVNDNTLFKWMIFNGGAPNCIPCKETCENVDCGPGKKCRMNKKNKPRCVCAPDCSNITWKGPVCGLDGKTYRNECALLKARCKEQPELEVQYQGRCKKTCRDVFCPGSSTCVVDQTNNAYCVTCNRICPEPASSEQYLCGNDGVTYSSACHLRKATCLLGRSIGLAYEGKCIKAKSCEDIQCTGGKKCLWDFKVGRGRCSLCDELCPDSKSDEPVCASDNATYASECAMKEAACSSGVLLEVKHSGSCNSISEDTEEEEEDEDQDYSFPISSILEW
# Sequence of Focal adhesion kinase 1 (Homo sapiens) (Q05397 whole entry, looked up): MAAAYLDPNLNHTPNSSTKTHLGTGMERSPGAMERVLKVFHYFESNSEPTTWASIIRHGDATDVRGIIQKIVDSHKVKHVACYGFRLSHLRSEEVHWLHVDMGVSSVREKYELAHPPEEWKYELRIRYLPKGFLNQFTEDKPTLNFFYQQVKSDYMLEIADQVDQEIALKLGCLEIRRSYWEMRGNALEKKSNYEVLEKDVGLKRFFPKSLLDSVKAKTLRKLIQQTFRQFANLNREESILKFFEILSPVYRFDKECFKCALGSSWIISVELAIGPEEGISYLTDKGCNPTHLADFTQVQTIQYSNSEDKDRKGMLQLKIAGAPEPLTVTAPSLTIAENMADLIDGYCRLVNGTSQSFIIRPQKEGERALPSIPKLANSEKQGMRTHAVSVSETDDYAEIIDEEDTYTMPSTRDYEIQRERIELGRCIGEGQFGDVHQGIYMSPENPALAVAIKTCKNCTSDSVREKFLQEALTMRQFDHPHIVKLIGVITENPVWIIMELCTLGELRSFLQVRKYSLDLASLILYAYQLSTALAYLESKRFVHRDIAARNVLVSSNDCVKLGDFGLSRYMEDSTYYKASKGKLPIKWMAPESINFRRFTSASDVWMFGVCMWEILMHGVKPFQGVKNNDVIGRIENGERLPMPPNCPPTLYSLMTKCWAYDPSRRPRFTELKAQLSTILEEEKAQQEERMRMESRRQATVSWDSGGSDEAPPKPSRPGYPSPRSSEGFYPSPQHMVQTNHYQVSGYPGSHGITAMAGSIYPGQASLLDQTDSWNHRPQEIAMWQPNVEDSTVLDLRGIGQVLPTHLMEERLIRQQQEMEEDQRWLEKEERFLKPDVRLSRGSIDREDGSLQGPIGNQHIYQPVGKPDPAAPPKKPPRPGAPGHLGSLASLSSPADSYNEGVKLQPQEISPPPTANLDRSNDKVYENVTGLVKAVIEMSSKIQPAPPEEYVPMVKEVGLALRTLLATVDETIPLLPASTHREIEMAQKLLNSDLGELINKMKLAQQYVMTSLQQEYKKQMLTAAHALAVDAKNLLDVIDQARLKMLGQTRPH
# Sequence of Albumin (Bos taurus) (P02769 whole entry, looked up): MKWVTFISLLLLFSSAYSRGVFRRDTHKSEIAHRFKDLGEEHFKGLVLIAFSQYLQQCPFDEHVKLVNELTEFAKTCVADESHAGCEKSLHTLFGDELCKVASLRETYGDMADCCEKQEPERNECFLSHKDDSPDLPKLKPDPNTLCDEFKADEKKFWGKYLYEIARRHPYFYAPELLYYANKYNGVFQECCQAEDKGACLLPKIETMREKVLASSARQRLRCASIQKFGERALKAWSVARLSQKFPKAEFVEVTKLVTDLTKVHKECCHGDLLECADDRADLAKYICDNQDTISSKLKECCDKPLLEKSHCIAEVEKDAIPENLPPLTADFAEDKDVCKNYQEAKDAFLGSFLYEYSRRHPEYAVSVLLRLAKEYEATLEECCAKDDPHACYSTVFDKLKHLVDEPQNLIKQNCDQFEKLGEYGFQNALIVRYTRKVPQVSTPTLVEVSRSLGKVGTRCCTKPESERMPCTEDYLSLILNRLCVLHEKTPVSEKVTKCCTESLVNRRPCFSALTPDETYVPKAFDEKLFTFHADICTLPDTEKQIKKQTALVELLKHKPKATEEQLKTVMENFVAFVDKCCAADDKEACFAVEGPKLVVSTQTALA
# Sequence of Fibroblast growth factor 2 (Homo sapiens) (P09038 whole entry, looked up): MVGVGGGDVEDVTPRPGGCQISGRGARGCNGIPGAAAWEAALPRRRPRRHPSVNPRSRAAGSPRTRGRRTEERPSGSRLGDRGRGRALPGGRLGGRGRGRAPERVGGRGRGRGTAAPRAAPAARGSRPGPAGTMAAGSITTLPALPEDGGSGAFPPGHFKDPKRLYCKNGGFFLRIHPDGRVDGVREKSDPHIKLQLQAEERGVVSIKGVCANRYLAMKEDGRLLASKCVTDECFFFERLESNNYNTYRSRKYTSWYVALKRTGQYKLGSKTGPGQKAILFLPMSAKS
# Sequence of Concanavalin-A (Canavalia ensiformis) (P02866 whole entry, looked up): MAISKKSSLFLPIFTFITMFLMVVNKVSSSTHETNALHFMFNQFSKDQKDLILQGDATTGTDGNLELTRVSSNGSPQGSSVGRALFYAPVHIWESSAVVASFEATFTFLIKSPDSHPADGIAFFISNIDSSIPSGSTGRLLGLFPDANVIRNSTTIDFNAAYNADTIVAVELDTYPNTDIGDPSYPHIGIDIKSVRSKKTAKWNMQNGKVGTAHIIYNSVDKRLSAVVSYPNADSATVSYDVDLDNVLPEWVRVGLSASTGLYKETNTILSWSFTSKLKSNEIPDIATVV
SMILES,composite z-score (Albumin (Bos taurus)),composite Z-score [1],composite z-score [2],composite z-score [3],composite z-score [4],composite z-score [5],composite z-score [6],composite z-score (Sam68 (KHDRBS1)),composite z-score [7],composite z-score [8],composite z-score [9],composite z-score [10],composite z-score [11],composite z-score [12],composite z-score [13],composite z-score [14],z-score [15],composite z-score (Lefty1),composite z-score [16],z-score [17]
C[C@@H](OCc1ccccc1)C1NC(=O)[C@@]23C(=O)N[C@@H](Cc4ccccc4)C2[C@H](C)[C@@]2(C)O[C@H]2C3/C=C/C/C=C\CNC(=O)CNC1=O (stereo not given in full),0.651,0.536 (inactive),-0.0647,-0.133,0.721,-0.282,0.234,-1.28,0.0667,-2.32,0.413,-0.668,0.193,-2.57,-0.237,-0.113,-0.777,-0.339,-1.08,0.196 (inactive)
C=CCC(OC(C)=O)[C@@H]1[C@@H](N(Cc2ccc(-c3ccccc3)cc2)C(=O)c2cccc3ccccc23)c2cc(OCCCO)ccc2N1C(=O)Cc1ccc2ccccc2c1 (stereo not given in full),0.413,-0.277 (inactive),-0.0345,-0.0891,-0.0417,0.321,0.194,-0.35,-0.133,-0.353,0.23,-0.0083,-0.0525,-0.545,0.295,-0.327,0.31,0.191,0.605,-0.105 (inactive)
C[C@H]1ON(c2ccc(C(=O)OC(C)(C)C)cc2)[C@@H](c2ccc(O)cc2)[C@@H]1C(=O)N1C(=O)OC[C@@H]1c1ccccc1,0.393,-0.281 (inactive),0.0218,-0.126,0.454,0.741,0.295,1.32,0.456,0.768,0.82,1.13,0.429,0.935,1.22,1.4,-0.802,0.724,0.38,-0.587 (inactive)
O=C1NC(=O)C2C1C=CC(C(O)c1ccc3c(c1)OCO3)N2Nc1ccccn1 (stereo not given),0.939,0.246 (inactive),-0.0324,-0.12,0.555,2.99,0.183,0.153,0.704,0.667,0.942,0.256,0.0543,0.646,1.32,0.133,0.992,0.146,1.01,-0.716 (inactive)
COc1ccccc1CN1C(=O)c2ccccc2[C@](Cc2ccccc2I)(C(=O)NC(C)C)[C@@H]1c1ccc(CO)cc1,0.894,0.338 (inactive),0.101,-0.123,0.131,2.39,0.226,1.3,0.286,1.16,1.94,1.24,0.629,0.983,1.14,0.506,1.86,0.773,1.16,1.35 (inactive)
